# In the supplement of paper PMC8728848:
# This is one part of a sample in which the strongest signals are shown more often than they occur.
# Tests used:
# Assay in all cases: glycan array binding signal (z-score within array); higher = stronger binding
# Settings in all cases: glycan notation: IUPAC condensed, linker removed; mutation: D229G
# [1] = target: Fuc(a1-2)Gal(b1-3)GlcNAc(b1-2)Man(a1-3)[Fuc(a1-2)Gal(b1-3)GlcNAc(b1-2)Man(a1-6)]Man(b1-4)GlcNAc(b1-4)GlcNAc
# In short: (§1)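 Glycan array data were curated from 3228 arrays in the Consortium for Functional Glycomics database and kept only where the protein sequence was available. Glycan names were converted to IUPAC-condensed notation, and columns mapping to the same glycan were averaged. The binding signal is a within-array Z-score, averaged across arrays of the same protein sequence at different concentrations or buffers and across linkers. Negative Z-scores can be read as non-binding.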
# [2] = target: Fuc(a1-2)Gal(b1-3)GlcNAc(b1-3)GalNAc
# In short: as §1
# [3] = target: Fuc(a1-2)Gal(b1-3)GlcNAc(b1-3)[Gal(b1-4)GlcNAc(b1-6)]Gal(b1-4)Glc
# In short: as §1
# [4] = target: Fuc(a1-2)Gal(b1-4)GlcNAc
# In short: as §1
# [5] = target: Fuc(a1-2)Gal(b1-4)GlcNAc(b1-3)Gal(b1-4)GlcNAc(b1-3)Gal(b1-4)GlcNAc
# In short: as §1
# [6] = target: Fuc(a1-2)Gal(b1-4)[Fuc(a1-3)]GlcNAc(b1-3)Gal(b1-4)[Fuc(a1-3)]GlcNAc
# In short: as §1
# [7] = target: Fuc(a1-2)Gal3S(b1-4)GlcNAc
# In short: as §1
# [8] = target: Fuc(a1-2)Gal6S(b1-4)Glc
# In short: as §1
# [9] = target: Fuc(a1-2)[Gal(a1-3)]Gal(b1-3)GlcNAc(b1-2)Man(a1-3)[Fuc(a1-2)[Gal(a1-3)]Gal(b1-3)GlcNAc(b1-2)Man(a1-6)]Man(b1-4)GlcNAc(b1-4)GlcNAc
# In short: as §1
# [10] = target: Fuc(a1-2)[Gal(a1-3)]Gal(b1-3)GlcNAc(b1-6)GalNAc
# In short: as §1
# [11] = target: Fuc(a1-2)[Gal(a1-3)]Gal(b1-4)GlcNAc(b1-2)Man(a1-3)[Fuc(a1-2)[Gal(a1-3)]Gal(b1-4)GlcNAc(b1-2)Man(a1-6)]Man(b1-4)GlcNAc(b1-4)GlcNAc
# In short: as §1
# [12] = target: Fuc(a1-2)[Gal(a1-3)]Gal(b1-4)GlcNAc(b1-6)GalNAc
# In short: as §1
# [13] = target: Fuc(a1-2)[Gal(a1-3)]Gal(b1-4)[Fuc(a1-3)]GlcNAc(b1-3)GalNAc
# In short: as §1
# [14] = target: Fuc(a1-2)[GalNAc(a1-3)]Gal(b1-4)GlcNAc(b1-2)Man
# In short: as §1
# [15] = target: Fuc(a1-2)[GalNAc(a1-3)]Gal(b1-4)GlcNAc(b1-3)[Fuc(a1-2)[GalNAc(a1-3)]Gal(b1-4)GlcNAc(b1-6)]GalNAc
# In short: as §1
# [16] = target: Fuc(a1-2)[GalNAc(a1-3)]Gal(b1-4)[Fuc(a1-3)]GlcNAc(b1-3)GalNAc
# In short: as §1
# [17] = target: Fuc(a1-3)[Gal(b1-4)]GlcNAc(b1-3)Gal(b1-4)[Fuc(a1-3)]GlcNAc(b1-3)Gal(b1-4)[Fuc(a1-3)]GlcNAc
# In short: as §1
# [18] = target: Fuc(a1-3)[Gal3S(b1-4)]GlcNAc6S
# In short: as §1
# [19] = target: Gal(a1-3)Gal(b1-3)GlcNAc
# In short: as §1
# [20] = target: Gal(a1-3)Gal(b1-3)GlcNAc(b1-2)Man(a1-3)[Gal(a1-3)Gal(b1-3)GlcNAc(b1-2)Man(a1-6)]Man(b1-4)GlcNAc(b1-4)GlcNAc
# In short: as §1
# [21] = target: Gal(b1-2)Gal
# In short: as §1
# [22] = target: Gal(b1-3)Gal
# In short: as §1
# [23] = target: Gal(b1-3)GlcNAc(b1-3)Gal(b1-4)GlcNAc(b1-3)Gal(b1-4)GlcNAc(b1-2)[Gal(b1-3)GlcNAc(b1-3)Gal(b1-4)GlcNAc(b1-3)Gal(b1-4)GlcNAc(b1-6)]Man(a1-6)[Gal(b1-3)GlcNAc(b1-3)Gal(b1-4)GlcNAc(b1-3)Gal(b1-4)GlcNAc(b1-2)Man(a1-3)]Man(b1-4)GlcNAc(b1-4)[Fuc(a1-6)]GlcNAc
# In short: as §1
# [24] = target: Gal(b1-3)GlcNAc6S
# In short: as §1
# [25] = target: Gal(b1-3)[Fuc(a1-4)]GlcNAc(b1-2)Man(a1-3)[Gal(b1-3)[Fuc(a1-4)]GlcNAc(b1-2)Man(a1-6)]Man(b1-4)GlcNAc(b1-4)[Fuc(a1-6)]GlcNAc
# In short: as §1
# [26] = target: Gal(b1-4)GlcNAc(b1-2)[Gal(b1-4)GlcNAc(b1-4)]Man(a1-3)[Gal(b1-4)GlcNAc(b1-2)Man(a1-6)]Man(b1-4)GlcNAc(b1-4)GlcNAc
# In short: as §1
# [27] = target: Gal(b1-4)GlcNAc(b1-2)[Gal(b1-4)GlcNAc(b1-4)]Man(a1-3)[GlcNAc(b1-4)][Gal(b1-4)GlcNAc(b1-2)Man(a1-6)]Man(b1-4)GlcNAc(b1-4)GlcNAc
# In short: as §1
# [28] = target: Gal(b1-4)GlcNAc(b1-3)Gal(b1-3)GalNAc
# In short: as §1
# [29] = target: Gal(b1-4)GlcNAc(b1-3)Gal(b1-4)GlcNAc(b1-2)Man(a1-3)[Gal(b1-4)GlcNAc(b1-3)Gal(b1-4)GlcNAc(b1-2)Man(a1-6)]Man(b1-4)GlcNAc(b1-4)[Fuc(a1-6)]GlcNAc
# In short: as §1
# [30] = target: Gal(b1-4)GlcNAc(b1-3)Gal(b1-4)GlcNAc(b1-3)Gal(b1-4)GlcNAc(b1-3)Gal(b1-4)GlcNAc(b1-3)Gal(b1-4)GlcNAc(b1-2)[Gal(b1-4)GlcNAc(b1-3)Gal(b1-4)GlcNAc(b1-3)Gal(b1-4)GlcNAc(b1-3)Gal(b1-4)GlcNAc(b1-3)Gal(b1-4)GlcNAc(b1-6)]Man(a1-6)[Gal(b1-4)GlcNAc(b1-3)Gal(b1-4)GlcNAc(b1-3)Gal(b1-4)GlcNAc(b1-3)Gal(b1-4)GlcNAc(b1-3)Gal(b1-4)GlcNAc(b1-2)Man(a1-3)]Man(b1-4)GlcNAc(b1-4)[Fuc(a1-6)]GlcNAc
# In short: as §1
binder,measurement,setting,value
"Epa1-NP-mutant-D229G (Candida glabrata), Q6VBJ0 (protein) MILNPALFLNKCVCIYTTLILLLLTNGGYATSSNDISLASKDPTTFPLGCSPDITTPKKGLSMELYSYDFRKKGSYPCWDAAYLDPNYPRTGYKSHRLLAKVDGVTGNINFYYHATKGCTPQLGHLPASYNYPKPLTMTNFTMLLYGYFRPKVTGFHTFTISADDLLFVNFGAGNAFDCCRRDSSADHFGNYQAYAIWGSKTAKDELTVHLDAGVYYPIRLFYNNREYGGALSFTFKTESNENTVSDFSEYFFSLDDTEEGCPGLISYDSSCASVKTSKIIGIDYHTETPNENLVPITKTIYHLGIPCTGTTTTPLCGSGFYDPLANKCVTINTSSTSSVTKTTSHTTSKEVSFHSSISSQKTLIPKSIPSPYGPIKSQSIPTEMETSSEISSSEYAFSDVISTPSHSPYTKKHSSLNSSSYTSTVIHSLTSYSISQGIFSTSLSEQNITSKSSTDKFSTATSMSNNITQSSIIISQFSTNNENYTTTSMHTSSDKISTETLNNSISTTTSILFSNSSTILKNNTTIISSDKDTHYHPVNPTIVCSTNKTEIICASITQPSISNSNNHWSSSVLKFNSTTVRSTLPSSAGSNETSINVPFSSSTESNTSTSSTSTSNSKMVRSTLPSSAGSNETSISVPFSSSTESNTSTSSTSTSNSKMVRSTLPSSAGSNETSINVPFSSSTESNTSTSSTSTSNSKTVRSTPFSSAGIIMTSLSQRNNKSASSYASSNSKCYNTADSCRKVHSTPSYLLTSSYTSEGVDYDCSLVSTKLKINDTNCVNNKHTTKSCLKTSVTTTIPTLEIKTARKSSSNTIGLHSYPTSSPNKSISSAPIIGYISSFKTIKTASPSYQTSDLTTITTITSLNNPGSTAVENTHESNDKSRKTSSNDISSKHSVIKETKDAVESSNKSHQTNTLKCSSIIIASSSHNSYESLGGTTLTLTLSKVYSPQNNDTLPFLEISEVNPSRTVLPESSKMMQYLTSTEERNKTARNTIATNIVSISTFHFEGEGNAIRMGYTQLLLMLIGIIVMNIGT",glycan array binding signal (z-score),[1],1.63
same,glycan array binding signal (z-score),[2],0.514
same,glycan array binding signal (z-score),[3],1
same,glycan array binding signal (z-score),[4],0.427
same,glycan array binding signal (z-score),[5],-0.455
same,glycan array binding signal (z-score),[6],-1.5
same,glycan array binding signal (z-score),[7],1.12
same,glycan array binding signal (z-score),[8],-0.521
same,glycan array binding signal (z-score),[9],0.17
same,glycan array binding signal (z-score),[10],0.093
same,glycan array binding signal (z-score),[11],2.01
same,glycan array binding signal (z-score),[12],-0.039
same,glycan array binding signal (z-score),[13],2.93
same,glycan array binding signal (z-score),[14],-0.751
same,glycan array binding signal (z-score),[15],0.092
same,glycan array binding signal (z-score),[16],-0.531
same,glycan array binding signal (z-score),[17],-0.559
same,glycan array binding signal (z-score),[18],2.08
same,glycan array binding signal (z-score),[19],-0.137
same,glycan array binding signal (z-score),[20],3.6
same,glycan array binding signal (z-score),[21],-1.18
same,glycan array binding signal (z-score),[22],-0.801
same,glycan array binding signal (z-score),[23],2.48
same,glycan array binding signal (z-score),[24],1.23
same,glycan array binding signal (z-score),[25],2.15
same,glycan array binding signal (z-score),[26],-1.41
same,glycan array binding signal (z-score),[27],-0.683
same,glycan array binding signal (z-score),[28],0.068
same,glycan array binding signal (z-score),[29],0.671
same,glycan array binding signal (z-score),[30],2.8
